Experimental data reported in PubChem BioAssay AID1240 (Sanford-Burnham Center for Chemical Genomics, 2008).
Screen size: about 50,000 compounds; about 800 (1.6%) showed an effect of 50% or more. Shown is part of a subset that was picked to be rich in strong results.

target: Bcl-2-like protein 10 (Homo sapiens) (UniProt Q9HD36); test: Phenotype converters, Bcl-B/TR3 peptide binding displacement, primary biochemical FP (AID 1240); settings: GST-Bcl-B / FITC-TR3 peptide fluorescence polarization; stronger effect = higher value; compound at 3.75 mg/L;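 note: 0% = Bcl-B with tracer peptide and DMSO and 100% = tracer peptide lacking Bcl-B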
Sequence (Q9HD36 whole entry, looked up): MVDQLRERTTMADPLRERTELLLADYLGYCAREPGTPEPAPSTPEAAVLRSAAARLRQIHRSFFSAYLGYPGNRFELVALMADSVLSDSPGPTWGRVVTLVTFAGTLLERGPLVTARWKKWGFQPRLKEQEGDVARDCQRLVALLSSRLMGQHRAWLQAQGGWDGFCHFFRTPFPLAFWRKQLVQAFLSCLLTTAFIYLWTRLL

SMILES | displacement
O=C1NC(=Nc2cccnc2)S/C1=C\c1cccc(F)c1 | 146%
CC1=C(C(=O)Nc2cc(Cl)ccc2C)C(c2ccccc2Br)NC(=S)N1 (stereo not drawn) | -8.3%
COc1ccc(-c2c(C#N)c(N)nc3c2CCCCC3)cc1OC | -2.3%
C=CCOc1ccc(/C=C2\C(=O)C(C(=O)OC)=C(C)N2c2ccc(F)cc2)cc1 | 127%
COc1ccc(C=C2C(=O)N(c3ccccc3)C(=S)N(c3ccccc3)C2=O)c(OC)c1 | 10.9%
Cc1nc2cc(-c3ccc(F)cc3)[nH]n2c(=O)c1C | -7.3%
COC(=O)c1ccccc1NC(=O)CSc1nnc(-c2cccc(F)c2)n1-c1ccccc1 | -1.1%
O=C1/C(=C/c2cn(-c3ccccc3)nc2-c2ccco2)SC(=S)N1C1CCS(=O)(=O)C1 (stereo not drawn) | 11.2%
COc1cc(/C=C2\SC(N)=NC2=O)cc(Br)c1OCc1cccc2ccccc12 | -62.1%
CCOc1cc(OCC)cc(C(=O)Nc2ccc(-c3nc4ccc(C)cc4o3)cc2)c1 | -16.6%
O=C(/C=C/c1ccccc1)Nc1ccc(-c2nc3ccccc3o2)c(O)c1 | 127%
NC1=NC(=O)/C(=C\c2ccc(-c3ccc([N+](=O)[O-])cc3)o2)S1 | 3.2%
O=C(Nc1ccc(S(=O)(=O)N2CCc3ccccc32)cc1)c1ccc(Cl)cc1 | 0.8%
COc1ccc(NC(=O)c2c(NC(=O)c3ccccc3)sc3c2CCCC3)cc1 | 5.7%
O=C(CSc1nc2ccc([N+](=O)[O-])cc2s1)N1CCOCC1 | 1.4%
COc1cc(/C=C2/SC(=S)N(Cc3ccccc3)C2=O)cc(Cl)c1OCc1ccccc1 | 12.4%
O=C(Nc1ccc(I)cc1Cl)c1cccc(Cl)c1Cl | 11.2%
CCOC(=O)c1c(NC(=O)COc2cc(Cl)ccc2Cl)sc(C)c1C | -8%
Cc1ccc(OCCOc2ccccc2/C=C2/SC(=S)N(C)C2=O)cc1 | 3.3%
O=C(/C=C/c1ccc([N+](=O)[O-])cc1)C1C(=O)c2ccccc2C1=O | -6.3%
CC(=O)NC1=NC(=O)/C(=C/c2cc(Cl)ccc2OCc2c(F)cccc2Cl)S1 | 112%
Cc1ccc(SCCNC(=O)CN(c2ccc(C)cc2)S(C)(=O)=O)cc1 | -13.4%
COc1ccc(/C=C2\SC(=O)N(CCC(=O)Nc3ccccc3C)C2=O)cc1OC | 79.4%

SMILES | displacement
C=CCc1cccc2cc(C(=O)Nc3ccc(OCC)cc3)c(=O)oc12 | 53.1%
CNc1cc([N+](=O)[O-])ccc1N/C=C\C(=O)c1ccc2c(c1)OCO2 | 97.2%
Cn1c(-n2c(CCCN3C(=O)c4ccccc4C3=O)nc3ccccc3c2=O)nc2ccccc21 | 35.4%
O=C1c2cccc3c(N4CCCCC4)ccc(c23)C(=O)N1CCO | 66.1%
CC(=O)c1ccc(NC(=O)c2cnccn2)cc1 | 37.3%
O=C(O)CCCCCN1C(=O)C(=O)/C(=C(/O)c2ccccc2)C1c1cccc(F)c1 (stereo not drawn) | -11.9%
Cc1cc(=O)oc2cc(OCC(=O)OC(C)C)ccc12 | 1.9%
COc1ccc(S(=O)(=O)N(CC(=O)Nc2ccc(C)c(C)c2)c2ccc(C)cc2)cc1OC | 17.2%
Cc1oc2c(CN3CCN(C)CC3)c(O)ccc2c(=O)c1-c1nc2ccccc2s1 | 11.7%
O=C1NN(c2ccccc2)C(=O)/C1=C/c1ccc(-c2ccccc2Cl)o1 | -13.5%
Cc1cc(/C=C2/SC(=O)NC2=O)c(C)n1-c1cccnc1 | 0.8%
O=C(O)CCC(=O)Nc1ccc2nn(-c3ccccc3)nc2c1 | 3.6%
CCCOc1ccc(Cl)cc1/C=C(/C#N)c1nc2ccc(C)cc2[nH]1 | 15.5%
COc1ccc(Br)cc1/C=C\C(=O)Nc1ccc([N+](=O)[O-])cc1OC | 4.8%
Clc1ccc(CN2CCN(/N=C\c3ccc(OCc4ccccc4)cc3)CC2)cc1 | -9.5%
O=c1[nH]c2ccccc2nc1/C=C(\O)c1cccs1 | 98.7%
Cc1ccc(S(=O)(=O)N/N=C/c2ccc(-c3ccc([N+](=O)[O-])cc3C)o2)cc1 | 52.8%
Cc1cc(/C=C2\C(=O)NC(=O)N(c3cccc(F)c3)C2=O)c(C)n1C | 18.4%
Cc1ccc(N2C(=O)NC(=O)/C(=C\c3ccc(N4CCCCC4)o3)C2=O)cc1 | -139%
COc1cc(C(=O)Nc2nnc(CC(=O)NCc3ccccc3)s2)cc(OC)c1OC | -14%
COc1ccc(-c2cc(C(=O)Nc3ccccc3OC)c3ccccc3n2)cc1 | 14.2%
Cc1ccc(N(CC(=O)NCCc2ccccc2)S(C)(=O)=O)cc1Cl | 19.2%
Cc1cc(C=C2C(=O)c3ccccc3C2=O)c(C)n1-c1cccc(Cl)c1 | 180%

SMILES | displacement
C/C(=N\NC(=O)COc1ccc(Cl)cc1Cl)c1cccnc1 | 1.9%
COc1ccc(/C=C2/SC(=S)NC2=O)cc1OCc1ccc(Cl)cc1 | 4.2%
O=C1c2ccccc2C(=O)N1c1ncc(Cc2cccc(C(F)(F)F)c2)s1 | -5.8%
O=C1OC(c2ccc(Cl)cc2)=C/C1=C\c1ccc2c(c1)OCO2 | -19.4%
COc1ccc(C2=C/C(=C/c3cccs3)C(=O)O2)cc1 | 7.8%
CC1=NNC(=O)C1CC(=O)N/N=C/c1ccc(O)cc1 (stereo not drawn) | -5.3%
O=C1C(=O)N(c2cccc(Br)c2)C(c2ccccc2)/C1=C(/O)c1ccccc1 (stereo not drawn) | 12%
C=CCn1c(Cc2ccccc2)n[nH]c1=S | -5.1%
CN1CCN(C(=O)CCN2C(=O)/C(=C/c3cccs3)SC2=S)CC1 | 0.2%
CC(=O)C1=C(O)C(=O)N(c2nc3ccccc3s2)C1c1ccccc1F (stereo not drawn) | -8.5%
CC1=C/C(=N/OS(=O)(=O)c2ccccc2)C=CC1=O | 28.6%
COc1cc(C(=O)NCc2cccc3ccccc23)cc(OC)c1OC | 9.9%
N#C/C(=C\c1ccc(Cl)cc1)c1nn(CCO)c(N)c1C#N | 11.2%
COc1cc(OC)cc(C(=O)Nc2ccc3oc(-c4ccc(I)cc4)nc3c2)c1 | -5.8%
CCOc1cc(/C=C2\SC(=S)N(CC(=O)OC)C2=O)ccc1O | 122%
COc1cccc(C(=O)Nc2ccc3oc(-c4ccc(F)cc4Cl)nc3c2)c1 | 17.1%
O=C1NC(=S)S/C1=C/c1cn(CCOc2ccc(Br)cc2)c2ccccc12 | 68.9%
COC(=O)C(C)N(C(=O)c1ccc(C(=O)c2ccccc2)cc1)c1c(C)cccc1C (stereo not drawn) | 10.7%
CCOc1ccc2nc(NC(=O)c3ccccc3C(=O)O)sc2c1 | -7%
CCCCc1c(C)nc2ccc(C(=O)O)cc2c1Cl | 1%
Cc1ccc(S(=O)(=O)NN2C(=O)/C(=C/c3ccc(F)cc3)SC2=S)cc1 | 2%
CCOC(=O)C1=C(O)/C(=C\c2ccc(OCC)cc2)N=C1C | 18.1%
